# Measured values published in PubChem BioAssay (NCATS).
# Records with an inconclusive call do not appear. Activity calls are given as the source filed them. Calls follow the shape of the dose curve; as a rule, active = well fitted activation curve with a large enough effect; inconclusive = small, poorly fitted or top-dose-only effect; inactive = no such curve, though single readings can be large or run the other way.
# Molecular target: Cellular tumor antigen p53 (Homo sapiens) (UniProt P04637)
# Sequence (P04637 whole entry, looked up): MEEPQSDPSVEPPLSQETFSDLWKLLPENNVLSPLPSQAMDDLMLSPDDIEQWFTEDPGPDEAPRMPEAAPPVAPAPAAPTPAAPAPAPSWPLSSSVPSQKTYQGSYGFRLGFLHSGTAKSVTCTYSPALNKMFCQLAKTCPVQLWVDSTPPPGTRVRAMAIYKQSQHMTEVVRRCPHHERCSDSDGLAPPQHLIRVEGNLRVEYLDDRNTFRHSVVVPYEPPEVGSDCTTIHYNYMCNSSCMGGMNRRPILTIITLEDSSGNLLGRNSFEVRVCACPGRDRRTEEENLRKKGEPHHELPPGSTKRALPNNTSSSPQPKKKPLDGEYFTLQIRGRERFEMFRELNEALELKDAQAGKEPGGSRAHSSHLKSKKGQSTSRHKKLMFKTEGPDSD
# Assay: Primary qHTS for small molecule compounds that upregulate eGFP-tagged delta133p53alpha (in N-terminal) cells. (AID 2060322); also: nearly all actives have a fitted effect of over 75% in size;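 as to activation: cells pre-induced with doxycycline then dosed without doxycycline; series mostly up to about 56 µM; 0% = DMSO vehicle and 100% = reference activator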
# Conditions: NCI-H358 eGFP-delta133p53alpha fluorescence, 24 h; activation: hits give high values
# In short: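 NCI-H358 cells pre-induced 24 h with 10 ng/ml doxycycline for eGFP-delta133p53alpha, plated dox-free and exposed 24 h at 37C to titrated compounds. Fixed, Hoechst-stained; gated GFP peak intensity by laser scanning cytometry, normalized to DMSO (0%) and 57.5 uM 5-azacytidine (100%).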
# Potency is read from the fitted curve at half-maximal effect.
Compound,activation,Potency
NC(=O)c1cccc2[nH]c(-c3ccc([C@@H]4CCCN4)cc3F)nc12,-16.8% (inactive),–
O=C(Nc1cccc2c(=O)cc(-c3nn[nH]n3)oc12)c1ccc(OCCCCc2ccccc2)cc1,-4.79% (inactive),–
Cc1cc(C)c2nc(-c3ccccn3)cc(C(=O)Nc3ccc(S(=O)(=O)Nc4onc(C)c4C)cc3)c2c1,8.11% (inactive),–
COc1ccc(O)cc1,1.69% (inactive),–
C/C(=C(\CCOP(=O)(O)O)SC(=O)c1ccccc1)N(C=O)Cc1cnc(C)nc1N,-11.7% (inactive),–
CCCCC(=O)O[C@]1(C(=O)CO)CC[C@H]2[C@@H]3CCC4=CC(=O)CC[C@]4(C)[C@H]3[C@@H](O)C[C@@]21C,29.3% (inactive),–
CCN1CCCC1=O,10.7% (inactive),–
COc1cc2nc(-c3cc(F)ccc3O)nc(N[C@@H]3CNC[C@@H]3C(C)(C)O)c2cc1OC,–,34.3 µM (active)
CC=C(C(=CC)c1ccc(O)cc1)c1ccc(O)cc1,-4.09% (inactive),–
CNC(=O)c1cnn(-c2nc(N)c3ncn([C@@H]4O[C@H](CO)[C@@H](O)[C@H]4O)c3n2)c1,-18.4% (inactive),–
CCS(=O)(=O)c1ccc(OC)c(C(=O)OC)c1,19.8% (inactive),–
Cc1cc(CC(=O)O)c(C)n1-c1ccc(Cl)cc1,5.86% (inactive),–
C=CCn1c(=O)n([C@@H]2O[C@H](CO)[C@@H](O)[C@H]2O)c2nc(N)[nH]c(=O)c21,-0.565% (inactive),–
COC(=O)c1ccc(O)cc1,7.34% (inactive),–
CN/C(=C\[N+](=O)[O-])NCCSCc1csc(CN(C)C)n1,-0.837% (inactive),–
CCCCCCCC/C=C\CCCCCCCCN,-16.7% (inactive),–
Cc1cccc(N(C)C(=S)Oc2ccc3c(c2)C2CCC3C2)c1 (stereo not given),-15.1% (inactive),–
O=c1ccc2ccccc2o1,9.21% (inactive),–
CN[C@H](CC(C)C)C(=O)N[C@H]1C(=O)N[C@@H](CC(N)=O)C(=O)N[C@@H]2C(=O)N[C@H]3C(=O)N[C@H](C(=O)N[C@H](C(=O)O)c4cc(O)cc(O)c4-c4cc3ccc4O)[C@H](O)c3ccc(c(Cl)c3)Oc3cc2cc(c3O[C@@H]2O[C@H](CO)[C@@H](O)[C@H](O)[C@@H]2O[C@H]2C[C@](C)(N)[C@H](O)[C@H](C)O2)Oc2ccc(cc2Cl)[C@H]1O,4.73% (inactive),–
CO[C@H]1C[C@@H]2CC[C@@H](C)[C@@](O)(O2)C(=O)C(=O)N2CCCC[C@@H]2C(=O)O[C@H]([C@H](C)C[C@@H]2CC[C@H](OCCO)[C@H](OC)C2)CC(=O)[C@H](C)C=C(C)[C@@H](O)[C@@H](OC)C(=O)[C@H](C)C[C@H](C)C=CC=CC=C1C,24.4% (inactive),–

Compound,activation,Potency
Cc1cc(Nc2cc(N3CCN(C)CC3)nc(C=Cc3ccccc3)n2)n[nH]1,51.8% (inactive),–
CCN(CC)CC(=O)Nc1c(C)cccc1C(=O)OC,-9.21% (inactive),–
Cc1c(F)cc2c(=O)c(C(=O)O)cn3c2c1CCC3C (stereo not given),16.7% (inactive),–
CNC(=O)CN(CCN(CCN(CC(=O)[O-])CC(=O)NC)CC(=O)[O-])CC(=O)[O-].O.[Gd+3],0.837% (inactive),–
C[C@@H](CN(C)C)CN1c2ccccc2Sc2ccccc21,-15.1% (inactive),–
Cc1cc(C=c2sc3nc4ccccc4n3c2=O)c(C)n1-c1ccccc1,-10.2% (inactive),–
Cc1cc(=O)n(-c2ccccc2)n1C,-16.7% (inactive),–
Cc1oc(=O)oc1COC(=O)[C@@H]1N2C(=O)[C@@H](NC(=O)[C@H](N)c3ccccc3)[C@H]2SC1(C)C,-5.08% (inactive),–
CC(C)OC(=O)c1cc2c(OCC(O)CNC(C)(C)C)cccc2[nH]1 (stereo not given),20.9% (inactive),–
CC(C)=CCC[C@@](C)(O)[C@H]1CC=C(C)CC1,18.6% (inactive),–
CC(C)Cc1ccc(CC(=O)O)cc1,-36.8% (inactive),–
Nc1ccc(S(=O)(=O)NCc2ccccc2)cc1,-10% (inactive),–
CCCCCCCCCCC[C@@H](C[C@@H]1OC(=O)[C@H]1CCCCCC)OC(=O)[C@H](CC(C)C)NC=O,2.82% (inactive),–
CO[C@H]1/C=C\O[C@@]2(C)Oc3c(C)c(O)c4c(O)c(c5c(nc6cc(C)ccn65)c4c3C2=O)NC(=O)/C(C)=C\C=C/[C@H](C)[C@H](O)[C@@H](C)[C@@H](O)[C@@H](C)[C@H](OC(C)=O)[C@@H]1C,-1.91% (inactive),–
COc1cc([C@@H]2c3cc4c(cc3[C@@H](O[C@@H]3O[C@@H]5CO[C@@H](c6cccs6)O[C@@H]5[C@H](O)[C@@H]3O)[C@H]3COC(=O)[C@H]23)OCO4)cc(OC)c1O,-12.2% (inactive),–
CC(C)CCCC(C)NCCC(C)C (stereo not given),-13.4% (inactive),–
Cc1c(C(=O)NCCO)[n+](=O)c2ccccc2n1[O-],-11.7% (inactive),–
CC(C)(O)CC[C@@H](O)[C@](C)(O)[C@H]1CC[C@@]2(O)C3=CC(=O)[C@@H]4C[C@@H](O)[C@@H](O)C[C@]4(C)[C@@H]3CC[C@]12C,-14.8% (inactive),–
C#C[C@]1(O)CC[C@H]2[C@H]3CCc4cc(OC)ccc4[C@H]3CC[C@@]21C,-30% (inactive),–
Cc1cnc(NS(=O)(=O)c2ccc(N)cc2)nc1,2.82% (inactive),–
